Source: PubChem BioAssay (NCI)
This is part of a sample that, as a whole, favours compounds with a hit. Of some 83,000 tested, about 20% had one in any assay.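 Single-dose data. Exposure time 48 hours. Values below 10 considered active.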 A number with no mark means an inactive call. Activity calls are given as the source filed them.

system: NCI-H23 lung; test: NCI-60 one-dose screen, 48 h (100 = growth as untreated, 0 = no growth, -100 = all killed); conditions: 10 µM unless noted

Point of comparison: `CCCCCC(C)(O)C(C(=O)O)c1ccccc1` (stereo not drawn), growth 107%. Against it:
- CO[C@H]1CC(c2ccc[nH]2)=N[C@]12O[C@@H](C)C[C@@H]1CCCCCCCc3ccc([nH]3)[C@H]12 — lower, 28.1%
- O=c1c(/C=C/c2c(O)ccc3ccccc23)nnc2sc(-c3cccc([N+](=O)[O-])c3)nn12 — lower, 61.6%
- CCOC(=O)CC1C(CNC(=O)NC)OC(n2cnc3c(NC(=O)Nc4ccccc4)ncnc32)C1O[Si](C)(C)C(C)(C)C (stereo not drawn) — lower, 91.7%
- COc1ccc(Cn2cc3c(c2)-c2oncc2CC3)cc1 — lower, 79.8%
- O=[N+]([O-])c1ccc(Oc2cccc3c(Oc4ccc([N+](=O)[O-])cc4[N+](=O)[O-])cccc23)c([N+](=O)[O-])c1 — lower, 75.3%
- CCCCCN(CCCCC)CC(O)c1c(Cl)ccc2ccccc12 (stereo not drawn) — lower, 54.1%
- Cn1cc(-c2csc(-c3cn(C)c4ccc(F)cc34)n2)c2cnccc21 — lower, 75.7%
- CNC1=C([N+](=O)[O-])C(c2ccc(OC)cc2)C(C#N)=C(c2ccc[nH]2)O1 (stereo not drawn) — lower, 98.5%
- Cc1cc(C(=O)Nc2cc(Nc3ncccc3-c3ncnc4nc[nH]c34)ccc2F)cc(C(C)(C)C#N)c1 — lower, 19.1%
- COC(=O)CNC(=O)c1ccc(NC(=O)c2[nH]c(C)c(Cl)c2Cl)c(O[C@H]2CCNC2)c1 — lower, 98.7%
- FC(F)(F)c1cccc(-c2nnn(Cc3cc(-c4cccc(Cl)c4)no3)n2)c1 — lower, 102%
- O=C(Nc1ncc(Cc2ccccc2)s1)c1ccc2c(c1)OCCO2 — lower, 30.8%
- O=C(Nc1ccccc1C(F)(F)F)C1=NCCCCN1 — lower, 98.5%
- Nc1ncnc2c1N=C(c1ccc([N+](=O)[O-])cc1)CC(c1ccc3c(c1)OCO3)N2 (stereo not drawn) — lower, 83.8%
- COc1cc2c(cc1OC)CC[N+](CCC[N+](C)(C)C)=C2 — lower, 106%
- O=C1Nc2ccccc2/C1=C/c1cccn1CCCCCCn1c2ccccc2c(=O)c2ccccc21 — lower, 73.6%
- Cc1ccc(C23CCC(=O)N2CCc2cncn23)cc1 (stereo not drawn) — lower, 97.4%
- Cc1ccc(-c2nn(CC(=O)N3CCOCC3)c(N)c2C#N)cc1 — lower, 100%
- COC(=O)[C@H](C)NC(=O)[C@@H]1CCCN1C(=O)CNC(=O)[C@H](C)N — lower, 105%
- O=C1c2c(c3c4cccnc4[nH]c3c3ccc4ccccc4c23)C(=O)N1O — lower, 35.5%
- COc1ccc(CNc2c3ccccc3nc3ccccc23)cc1OC — lower, 15.1%
- COc1ccc(-c2csc(NC(=O)CSc3nc(C)cc(=O)[nH]3)n2)cc1 — lower, 91.1%
- COc1ccc(-c2cn(Cc3ccc4c(Br)cc(Br)c(O)c4n3)nn2)cc1 — lower, 95.5%
- COC(=O)c1c(C(=O)OC)c2ccc3c4ncccc4ccc3n2c1C(=O)c1ccc(C)cc1 — lower, 101%
- O=[N+]([O-])c1ccc(N/N=C\c2cc(Cl)ccc2O)nc1 — lower, 32.7%
- COc1ccc(C(=O)/C=C/c2ccc(C)cc2)cc1S(N)(=O)=O — lower, 77.4%
- CN1CCN(CC(=O)N(C)c2ccc(N=C(c3ccccc3)c3c(O)[nH]c4ccc([N+](=O)[O-])cc34)cc2)CC1 — lower, 80.4%
- Nc1nc(N)c2c(n1)NC(c1cccc(Nc3ccnc4cc(C(F)(F)F)ccc34)c1)CC(c1ccc(Cl)cc1)=N2 (stereo not drawn) — lower, 64.7%
- C=C(C[n+]1ccccc1)[C@@H]1CC[C@]2(C(=O)OC)CC[C@]3(C)[C@H](CC[C@@H]4[C@@]5(C)CCC(=O)C(C)(C)[C@@H]5CC[C@]43C)[C@@H]12 — lower, 87.9%

With `COc1ccc2c(O)cc3c(c2c1)[C@H](CCl)CN3C(=O)c1cc2cc(NC(=O)CCN3CCOCC3)ccc2[se]1` the growth was -50.7% (active).
For `CC1(C)CCC[C@]23C(=O)O[C@](O)(C(=O)C4=C[C@@](C)(/C=C/CCCc5ccc6ccc7cccc8ccc5c6c78)CC[C@@]42O)[C@@H]13`, the growth was -60.6% (active).
With `COc1ccc(-c2ccc(-c3ccc(C(=N)N)nc3)s2)cc1` the growth was -29.9% (active).
With `CCOC(=O)c1ccc2c(c1)[n+](=O)c(C(C)=O)c(C(F)(F)F)n2[O-]` the growth was -16.9% (active).
`CCCS(=O)(=O)Nc1cccc(Nc2ncnc3cc(NC(=O)CCl)ccc23)c1Cl` was tested, and the growth was -52.2% (active).
`C#CCOc1cccc(Nc2ncnc3c(NC(=O)CCl)cccc23)c1` was tested, and the growth was 6.09% (active).
In the case of `O=C(CNc1ncco1)Nc1ccc(S(=O)(=O)c2ccc(NC(=O)CNc3ncco3)cc2)cc1`, the growth is reported as 4.33% (active).
For `Cc1c2cnccc2c(C)c2c1c1cc(C(=O)O)ccc1n2C`, the growth was -32.4% (active).
In the case of `C=CC(=O)NCc1cccc(Nc2ncc(Br)c(NCCCNC(=O)C3CCC3)n2)c1`, the growth is reported as -37% (active).

system: NCI-H226 lung; test: as above; conditions: 10 µM unless noted

Point of comparison: `Cc1cc(C(=O)Nc2cc(Nc3ncccc3-c3ncnc4nc[nH]c34)ccc2F)cc(C(C)(C)C#N)c1`, growth 39.9%. Against it:
- CO[C@H]1CC(c2ccc[nH]2)=N[C@]12O[C@@H](C)C[C@@H]1CCCCCCCc3ccc([nH]3)[C@H]12 — lower, 29.3%
- O=c1c(/C=C/c2c(O)ccc3ccccc23)nnc2sc(-c3cccc([N+](=O)[O-])c3)nn12 — higher, 64.2%
- CCOC(=O)CC1C(CNC(=O)NC)OC(n2cnc3c(NC(=O)Nc4ccccc4)ncnc32)C1O[Si](C)(C)C(C)(C)C (stereo not drawn) — higher, 75.9%
- COc1ccc(-c2ccc(-c3ccc(C(=N)N)nc3)s2)cc1 — higher, 83.4%
- COc1ccc(Cn2cc3c(c2)-c2oncc2CC3)cc1 — higher, 86.9%
- O=[N+]([O-])c1ccc(Oc2cccc3c(Oc4ccc([N+](=O)[O-])cc4[N+](=O)[O-])cccc23)c([N+](=O)[O-])c1 — higher, 83.9%
- CCCCCN(CCCCC)CC(O)c1c(Cl)ccc2ccccc12 (stereo not drawn) — higher, 70.4%
- Cn1cc(-c2csc(-c3cn(C)c4ccc(F)cc34)n2)c2cnccc21 — higher, 68.5%
- CNC1=C([N+](=O)[O-])C(c2ccc(OC)cc2)C(C#N)=C(c2ccc[nH]2)O1 (stereo not drawn) — higher, 102%
- COC(=O)CNC(=O)c1ccc(NC(=O)c2[nH]c(C)c(Cl)c2Cl)c(O[C@H]2CCNC2)c1 — higher, 104%
- FC(F)(F)c1cccc(-c2nnn(Cc3cc(-c4cccc(Cl)c4)no3)n2)c1 — higher, 101%
- O=C(Nc1ncc(Cc2ccccc2)s1)c1ccc2c(c1)OCCO2 — lower, 12.8%
- CCOC(=O)c1ccc2c(c1)[n+](=O)c(C(C)=O)c(C(F)(F)F)n2[O-] — higher, 41.2%
- O=C(Nc1ccccc1C(F)(F)F)C1=NCCCCN1 — higher, 96.1%
- CCCCCC(C)(O)C(C(=O)O)c1ccccc1 (stereo not drawn) — higher, 104%
- Nc1ncnc2c1N=C(c1ccc([N+](=O)[O-])cc1)CC(c1ccc3c(c1)OCO3)N2 (stereo not drawn) — higher, 86.5%
- COc1cc2c(cc1OC)CC[N+](CCC[N+](C)(C)C)=C2 — higher, 104%
- O=C1Nc2ccccc2/C1=C/c1cccn1CCCCCCn1c2ccccc2c(=O)c2ccccc21 — higher, 72.7%
- Cc1ccc(C23CCC(=O)N2CCc2cncn23)cc1 (stereo not drawn) — higher, 96.2%
- Cc1ccc(-c2nn(CC(=O)N3CCOCC3)c(N)c2C#N)cc1 — higher, 102%
- COC(=O)[C@H](C)NC(=O)[C@@H]1CCCN1C(=O)CNC(=O)[C@H](C)N — higher, 101%
- O=C1c2c(c3c4cccnc4[nH]c3c3ccc4ccccc4c23)C(=O)N1O — higher, 72.3%
- C#CCOc1cccc(Nc2ncnc3c(NC(=O)CCl)cccc23)c1 — higher, 48.9%
- COc1ccc(CNc2c3ccccc3nc3ccccc23)cc1OC — lower, 27.9%
- COc1ccc(-c2csc(NC(=O)CSc3nc(C)cc(=O)[nH]3)n2)cc1 — higher, 111%
- COc1ccc(-c2cn(Cc3ccc4c(Br)cc(Br)c(O)c4n3)nn2)cc1 — higher, 101%
- COC(=O)c1c(C(=O)OC)c2ccc3c4ncccc4ccc3n2c1C(=O)c1ccc(C)cc1 — higher, 96.6%
- O=[N+]([O-])c1ccc(N/N=C\c2cc(Cl)ccc2O)nc1 — higher, 100%
- COc1ccc(C(=O)/C=C/c2ccc(C)cc2)cc1S(N)(=O)=O — higher, 83%
- CN1CCN(CC(=O)N(C)c2ccc(N=C(c3ccccc3)c3c(O)[nH]c4ccc([N+](=O)[O-])cc34)cc2)CC1 — higher, 61.9%
- Nc1nc(N)c2c(n1)NC(c1cccc(Nc3ccnc4cc(C(F)(F)F)ccc34)c1)CC(c1ccc(Cl)cc1)=N2 (stereo not drawn) — higher, 82.7%
- C=C(C[n+]1ccccc1)[C@@H]1CC[C@]2(C(=O)OC)CC[C@]3(C)[C@H](CC[C@@H]4[C@@]5(C)CCC(=O)C(C)(C)[C@@H]5CC[C@]43C)[C@@H]12 — higher, 90.3%

For `COc1ccc2c(O)cc3c(c2c1)[C@H](CCl)CN3C(=O)c1cc2cc(NC(=O)CCN3CCOCC3)ccc2[se]1`, the growth was -12.5% (active).
`CC1(C)CCC[C@]23C(=O)O[C@](O)(C(=O)C4=C[C@@](C)(/C=C/CCCc5ccc6ccc7cccc8ccc5c6c78)CC[C@@]42O)[C@@H]13` was tested, and the growth was -69.5% (active).
`CCCS(=O)(=O)Nc1cccc(Nc2ncnc3cc(NC(=O)CCl)ccc23)c1Cl` was tested, and the growth was -18.3% (active).
For `O=C(CNc1ncco1)Nc1ccc(S(=O)(=O)c2ccc(NC(=O)CNc3ncco3)cc2)cc1`, the growth was -17.7% (active).
In the case of `Cc1c2cnccc2c(C)c2c1c1cc(C(=O)O)ccc1n2C`, the growth is reported as -25.8% (active).
In the case of `C=CC(=O)NCc1cccc(Nc2ncc(Br)c(NCCCNC(=O)C3CCC3)n2)c1`, the growth is reported as -0.669% (active).
